# Screening results as filed in PubChem BioAssay.
# D3 ag: agonists of human D3 dopamine receptor; D3R DiscoveRx beta-arrestin cells, luminescence, 90 min; max activation, %; 0.58% of 410,000 active; AID 652048; in the data active = max activation above about 30%; also: 0% is about no effect
# Target sequence (P35462 whole entry, looked up): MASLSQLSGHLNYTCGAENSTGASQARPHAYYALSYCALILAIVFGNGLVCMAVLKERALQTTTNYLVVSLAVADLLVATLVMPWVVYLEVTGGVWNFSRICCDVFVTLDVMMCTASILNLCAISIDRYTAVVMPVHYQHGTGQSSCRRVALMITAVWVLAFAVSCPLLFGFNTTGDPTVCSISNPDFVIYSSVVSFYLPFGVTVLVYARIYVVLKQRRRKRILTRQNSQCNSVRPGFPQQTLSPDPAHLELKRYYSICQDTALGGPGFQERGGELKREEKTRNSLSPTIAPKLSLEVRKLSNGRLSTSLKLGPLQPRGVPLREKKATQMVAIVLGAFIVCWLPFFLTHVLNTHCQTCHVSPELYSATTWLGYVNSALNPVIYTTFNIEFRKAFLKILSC
#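 Agonist-mode cell screen: cells plated at 1500/well and incubated overnight at 37 °C, then exposed to library compounds for 90 min at 37 °C. Detection reagent was added for 30–60 min at room temperature, and luminescence was read.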
# DRD3 antagonist: blocks the human D3 dopamine receptor; P35462; D3R cells, DiscoveRx beta-arrestin luminescence, antagonist mode; stronger effect = lower value; max response, negative = inhibition, %; 2.5% of 360,000 active; AID 652054; in the data active = max response below about -50%; also: % is scaled to controls: 0 for no effect and ±100 for the full control effect
#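 Cells plated overnight at 1500 cells/well, then exposed to library compounds with dopamine controls for 90 minutes at 37 degrees C. DiscoveRx reagent added for 30–60 minutes at room temperature; luminescence read, quantitative HTS format.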
# D1 antag: blocks dopamine activation of the human D1 receptor; activity change, negative = inhibition, % at 10 µM; HEK293 TREx D1 cells, calcium flux, dopamine EC80; stronger effect = lower value; P21728; 3.2% of 360,000 active; in the data active = activity change below about -30%; also: % is scaled to controls: 0 for no effect and ±100 for the full control effect
#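 Using tetracycline-induced force-coupled D1 Hek293 cells and a calcium dye, signals were followed for 180 s after compound, then for 180 s after EC80 dopamine, to detect inhibitors.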
# D1 agonist: human D1 receptor agonism | P21728 | HEK293 T-REx D1 cells, calcium flux, agonist mode | activation, % at 2 µM | 1% of 360,000 active; in the data active = activation above about 30%; also: 0% is about no effect
#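 Tetracycline-induced HEK293 TREx D1 cells, force-coupled to calcium signalling, were dye-loaded with a no-wash calcium kit. Compound was pin-added after a 10 s baseline. Fluorescence was read kinetically at 1 cycle/s for 180 s, with calcium rises flagged as agonism.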
# D1 PAM: enhances dopamine response at the human D1 receptor; potentiation, % at 10 µM; HEK293 TREx D1 cells, calcium flux, dopamine EC20 potentiation; AID 504651; 0.036% of 360,000 active; in the data active = potentiation above about 30%; also: 0% is about no effect
# * marks the source's active call; other numbers are inactive results; ? = inconclusive; / = not tested or not shown. Sampled rows, rich in hits. Any-hit rate of the full collection: about 6.1%.
SMILES,D3 ag,DRD3 antagonist,D1 antag,D1 agonist,D1 PAM
CSc1ccc(C(=O)C2CCCN(C(=O)Cn3cnnn3)C2)cc1 (stereo unspecified),0.4,-6.7,-10.1,0.7,5.8
COC(=O)CNC(=O)CSc1nc2c(sc(=S)n2-c2ccccc2)c(=O)[nH]1,10.6,-14.2,-37.2*,0.7,-5.6
Cc1cccc2sc(N(CCCN(C)C)C(=O)CCc3ccccc3)nc12,-13.5,-23.4,-23.6,22.5,-10.3
CCc1nn(CC(=O)NCCC(C)C)c(=O)c2cc3occc3n12,-19.9,/,4.5,-2.3,0.4
CC(C)Oc1ccccc1-c1nc(SCC(=O)c2ccc(F)cc2)n[nH]1,-14.2,/,12.7,-0.2,1.9
CCCCc1cc(=O)oc2cc(OC(C)C(=O)NCC3CCC(C(=O)O)CC3)c(Cl)cc12 (stereo unspecified),-6.3,-58.1*,-2.8,1.4,-4.6
CC(=O)N1CCc2cc(S(=O)(=O)N3c4ccccc4CC3C)ccc21 (stereo unspecified),-8.5,-51.5*,-4.1,10.2,-5.2
Cc1ccccc1NC(=O)Cc1nc(-c2c[nH]c(C(=O)N3CCCC3)c2)cs1,7.9,17.5,-5.7,0.1,-0.7
COc1ccc(NC(=S)N2CCCN(Cc3cc(C)ccc3C)C2)cc1,-8.9,-27.4,-10.4,8.0,1.8
Cc1ccc(NS(=O)(=O)c2ccc(C(=O)NC3CCN(Cc4ccccc4)CC3)cc2)cc1,-4.3,-68.4*,/,/,/
OC(CNCC1COc2ccccc2O1)COCc1cccs1 (stereo unspecified),-29.6,-71.5*,-5.3,5.4,-6.2
O=C(NC1CCN(Cc2ccccc2)CC1)c1ccc(Cn2c(=S)[nH]c3ccc(N4CCOCC4)cc3c2=O)cc1,-11.7,-71.3*,25.0,1.4,-3.9
COc1cc(NC(=O)c2ccc(NC(=O)N3CCSc4ncccc43)cc2)cc(OC)c1,5.2,/,-5.2,-0.8,-1.8
O=C(Nc1ccc(F)c(Cl)c1)c1ccccc1,12.2,-0.7,-46.5*,21.0,-7.8
CN1CCN(S(=O)(=O)c2ccc(NC(=O)c3ccc(Br)s3)cc2)CC1,-19.2,-21.6,-45.6*,14.3,-16.3
NS(=O)(=O)c1ccc(CCNc2nc(CN3CCOCC3)nc3sc4c(c23)CCC4)cc1,-13.2,-7.8,20.5,-0.4,1.6
COC(=O)c1ccc(NC(=O)C(=O)NCCc2csc(-c3ccc(F)cc3)n2)cc1,-16.1,/,-5.6,3.8,-3.5
Cc1ccc(-c2[nH]c3cc(C(N)=O)ccc3c(=O)c2O)cc1,0.7,0.0,-36.0*,2.0,-6.8
O=C(NCCC(=O)N1CCCCCCC1)c1ccc(Br)cc1,-9.3,-6.7,13.2,-0.6,-0.9
Cc1cc(NS(=O)(=O)c2ccc(NC(=O)Nc3cccc(Cl)c3)cc2)no1,3.5,-55.4*,15.2,2.7,-2.6
Cc1nc2ccc(NC(=O)CCS(=O)(=O)c3ccc(Cl)cc3)cc2s1,8.5,2.5,-36.4*,11.6,-3.0
COc1cccc(OCc2nc(-c3ccc(Br)o3)no2)c1,-1.6,-11.1,-9.1,8.9,-0.3
COc1cccc(-c2ccc3ncnc(NCc4cccc(F)c4)c3c2)c1,/,/,-3.2,5.1,2.0
C=CCNC(=S)Nc1ccc2nsnc2c1,8.7,3.8,-89.5*,7.4,-4.1
CCCCc1c(C)nc2c(-c3ccc(OC)cc3)c(C)[nH]n2c1=O,-9.7,/,2.0,41.6*,-3.2
SMILES,D3 ag,DRD3 antagonist,D1 antag,D1 agonist,D1 PAM
O=C1CC(c2ccc(F)cc2)Sc2nc(C34CC5CC(CC(C5)C3)C4)nn21 (stereo unspecified),-5.9,8.7,-52.2*,2.1,-8.2
CCN(C(=O)Cn1nc(C)n2c(cc3cc(C)ccc32)c1=O)c1ccccc1,2.1,-1.4,-42.7*,0.5,-5.5
Cc1ccc(C(=O)O)cc1N1C(=O)c2cccc3c([N+](=O)[O-])ccc(c23)C1=O,4.8,-14.9,-3.5,6.9,-1.1
CCN1CCCC(OC(=O)C(c2ccccc2)c2ccccc2)C1 (stereo unspecified),-83.3,-52.6*,-14.8,0.7,-3.5
CCS(=O)(=O)N1CC(=O)N(c2ccc(Cl)cc2C)C(C)(C(=O)NC2CCCCCC2)C1 (stereo unspecified),3.1,/,-2.3,2.2,5.2
Cc1c(CN2CCC(C(=O)Nc3ccc(Oc4ccccc4)nc3)CC2)cnn1C,-10.1,5.3,2.7,2.7,-2.0
CCN(CC)Cc1c(-c2ccccc2)[nH]c2ccc(C)cc2c1=O,16.2,-19.8,-47.9*,0.2,-12.8
c1cnc2cc3c(cc2n1)[C@@H]1CNC[C@H]3C1,4.0,/,/,/,/
S=c1[nH]nc(-c2ccccn2)n1/N=C/c1ccc(Br)s1,13.0,-55.6*,2.9,-0.5,2.7
N#Cc1c(N)n(CCc2ccc(F)cc2)c2nc3ccccc3nc12,5.8,13.3,-17.7,0.0,-8.3
CC(C)[C@H](NC(=O)C1CCN(S(=O)(=O)c2ccccc2)CC1)C(=O)NCc1ccccc1,-0.9,-14.6,-44.7*,2.2,-2.9
COc1ccc(OC)c(NC(=O)CN(C)S(=O)(=O)c2ccc(C(=O)N3CCOCC3)s2)c1,4.6,/,-3.4,2.1,0.9
Nc1nc(CN2CCN(c3ccccc3)CC2)nc(N2CCCc3ccccc32)n1,6.4,?,-4.7,0.5,-1.9
COc1ccc(NC(=O)c2ccc(CN3CCN(c4ccccc4)CC3)cc2)cc1,-12.6,?,3.8,4.8,-5.5
Cc1nc2ccccc2n1CC(=O)NCc1ccccc1,-2.2,-50.2*,-6.8,6.6,2.2
COc1cccc(-c2cc(C(=O)NCc3ccccc3)[nH]n2)c1,-20.7,/,6.8,1.6,-5.5
CC1CCCCC1NC(=O)COC(=O)c1c2c(nc3ccccc13)/C(=C/c1ccco1)CC2 (stereo unspecified),-2.2,3.3,-16.7,9.7,-1.9
c1ccc(Nc2ccnc(Nc3ccccc3)n2)cc1,5.4,1.9,-34.2*,2.3,-9.1
CC(=O)/C(=N\Nc1cccc(Cl)c1)Sc1nnc(-c2ccccc2)n1-c1ccccc1,-19.9,-54.1*,0.6,0.7,-2.6
CN(c1ccc(C(=O)N2CCOCC2)cc1[N+](=O)[O-])C1CCCCC1,1.0,-60.3*,-3.0,3.8,-3.5
OC(CSc1c(Cl)cccc1Cl)CN1CCN(c2ccccc2F)CC1 (stereo unspecified),20.4,-56.0*,14.9,6.9,-4.4
COc1ccc(Cl)cc1NC(=O)c1ncn(-c2ccccc2)n1,-14.7,/,5.3,1.1,1.1
O=C(NCCc1ccccc1)C1CCCN(S(=O)(=O)c2cnc[nH]2)C1 (stereo unspecified),-1.4,-23.2,-3.2,3.0,/
CCC(=O)N1CCN(c2ccc(NC(=O)COc3ccccc3[N+](=O)[O-])cc2)CC1,0.0,26.0,-11.1,31.3*,-3.8
Oc1c(CN2CCOCC2)cc(-c2ccccc2)cc1CN1CCOCC1,-5.3,-83.2*,/,/,/
CC(C)(C)c1ccc(/C=C/C(=O)Nc2ccc(S(N)(=O)=O)cc2)cc1,25.2,/,-14.0,33.1*,-2.2
Cc1cc(C)cc(NC(=O)COC(=O)c2ccc(CN3CCCC3=O)cc2)c1,0.5,-14.6,-5.0,2.3,6.9
